For 1 sequence, binding signal results are on record in PMC7862700, “An all-to-all approach to the identification of sequence-specific readers for epigenetic DNA modifications on cytosine”.

Holding throughout (experiment): DAPPL (digital affinity profiling via proximity ligation, sequencing); 10 mM Tris-HCl pH 7.5, 50 mM NaCl, 1 mM DTT, 4% glycerol, room temperature, 30 min; GST-TFs on glutathione beads, 16-mer random dsDNA library, 0.1% formaldehyde crosslink after washing; high values mean tight binding
One test has as its target T1, FEV (Homo sapiens, UniProt Q99581 1-238).
T1 sequence: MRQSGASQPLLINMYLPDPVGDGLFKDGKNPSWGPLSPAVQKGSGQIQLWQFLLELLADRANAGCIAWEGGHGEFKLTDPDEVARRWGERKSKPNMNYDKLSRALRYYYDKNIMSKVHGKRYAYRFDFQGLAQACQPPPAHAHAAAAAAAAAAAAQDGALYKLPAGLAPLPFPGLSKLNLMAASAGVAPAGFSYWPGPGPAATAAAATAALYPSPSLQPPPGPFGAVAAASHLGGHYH
The settings on record: protein: recombinant; tags: N-terminal GST; dsDNA, one strand shown. The method in brief: (§1)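 In yeast, human transcription factors were expressed with a GST fusion, then pulled down on glutathione beads and given DNA barcodes. Pooled with a tag-only sample, they were exposed to 200 nmole of a 16-mer random double-stranded DNA library (Tris/NaCl/DTT/glycerol buffer, room temperature, 30 min), washed, crosslinked with 0.1% formaldehyde, proximity-ligated using BsaI/T4 ligase for 1 h at 37 °C, PCR-amplified and read on an Illumina NextSeq500. Each hexamer's frequency of reads for a factor, divided by the matching frequency for the tag-only sample, gives the binding signal.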

The next test addresses ETV5 (Homo sapiens, UniProt P41161 1-510). As to conditions: protein: recombinant; tags: N-terminal GST; dsDNA, one strand shown. In short, it runs like this:
as §1

The next test has as its target HSF1 (Homo sapiens, UniProt Q00613 1-529). The settings on record: protein: recombinant; tags: N-terminal GST; chain copies: 3; dsDNA, one strand shown. The method in brief:
as §1

In another test the target is T2, SPIC (Homo sapiens, UniProt Q8N5J4 1-248).
T2 sequence: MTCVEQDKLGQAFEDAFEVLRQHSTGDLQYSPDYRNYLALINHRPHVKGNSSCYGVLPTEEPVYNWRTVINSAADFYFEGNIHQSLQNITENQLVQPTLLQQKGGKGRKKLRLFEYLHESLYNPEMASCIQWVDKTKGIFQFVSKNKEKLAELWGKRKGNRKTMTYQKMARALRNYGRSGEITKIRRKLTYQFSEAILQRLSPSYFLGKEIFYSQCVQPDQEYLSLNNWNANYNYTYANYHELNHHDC
As to conditions: protein: recombinant; tags: N-terminal GST; dsDNA, one strand shown. The method in brief: as §1

In another test the target is ELF4 (Homo sapiens, UniProt Q99607 1-663). As to conditions: protein: recombinant; tags: N-terminal GST; dsDNA, one strand shown. The method in brief:
as §1

For another test, the target named is T3, ELK4 (Homo sapiens, UniProt P28324-2 1-405).
T3 sequence: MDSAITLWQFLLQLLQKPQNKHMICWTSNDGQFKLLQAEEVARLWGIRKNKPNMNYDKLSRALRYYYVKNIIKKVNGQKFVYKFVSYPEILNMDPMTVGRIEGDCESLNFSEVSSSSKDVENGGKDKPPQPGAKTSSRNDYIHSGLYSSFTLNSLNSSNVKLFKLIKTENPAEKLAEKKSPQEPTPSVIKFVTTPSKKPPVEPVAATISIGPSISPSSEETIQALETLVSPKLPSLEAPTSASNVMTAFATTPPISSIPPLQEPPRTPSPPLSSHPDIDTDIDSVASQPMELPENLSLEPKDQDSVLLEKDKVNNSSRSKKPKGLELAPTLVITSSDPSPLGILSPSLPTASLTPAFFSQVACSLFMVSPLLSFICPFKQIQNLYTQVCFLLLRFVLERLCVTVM
The settings on record: protein: recombinant; tags: N-terminal GST; dsDNA, one strand shown. In short, it runs like this: as §1

A further test addresses T4, ETV2 (Homo sapiens, UniProt O00321 1-342).
T4 sequence: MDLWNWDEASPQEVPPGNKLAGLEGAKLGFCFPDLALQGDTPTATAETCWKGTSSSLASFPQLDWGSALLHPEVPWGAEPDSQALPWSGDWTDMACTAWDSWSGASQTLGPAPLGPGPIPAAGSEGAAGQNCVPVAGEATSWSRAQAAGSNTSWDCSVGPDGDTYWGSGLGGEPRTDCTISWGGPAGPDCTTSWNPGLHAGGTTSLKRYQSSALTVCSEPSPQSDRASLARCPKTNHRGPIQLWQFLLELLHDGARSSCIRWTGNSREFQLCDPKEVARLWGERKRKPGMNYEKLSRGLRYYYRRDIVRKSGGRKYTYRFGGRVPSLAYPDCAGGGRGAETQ
As to conditions: protein: recombinant; tags: N-terminal GST; dsDNA, one strand shown. In short, it runs like this:
as §1

The next test has as its target T5, ELF3 (Homo sapiens, UniProt P78545 1-371).
T5 sequence: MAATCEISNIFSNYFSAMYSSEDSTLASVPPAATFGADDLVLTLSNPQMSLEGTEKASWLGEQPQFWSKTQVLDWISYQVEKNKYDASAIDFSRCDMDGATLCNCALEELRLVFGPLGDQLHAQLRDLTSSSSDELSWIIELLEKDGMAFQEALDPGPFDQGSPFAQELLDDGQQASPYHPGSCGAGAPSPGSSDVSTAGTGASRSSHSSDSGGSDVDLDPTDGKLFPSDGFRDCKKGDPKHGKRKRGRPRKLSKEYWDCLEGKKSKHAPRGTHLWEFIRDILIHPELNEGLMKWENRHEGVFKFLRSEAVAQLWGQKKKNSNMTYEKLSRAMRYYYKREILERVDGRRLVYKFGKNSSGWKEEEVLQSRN
As to conditions: protein: recombinant; tags: N-terminal GST; dsDNA, one strand shown. The method in brief: as §1

The target of another test is CRX (Homo sapiens, UniProt O43186 1-299). The settings on record: protein: recombinant; tags: N-terminal GST; dsDNA, one strand shown. The method in brief: as §1
Another test concerns the target ETV1 (Homo sapiens, UniProt P50549 1-477). The settings on record: protein: recombinant; tags: N-terminal GST; dsDNA, one strand shown. In short, it runs like this: as §1
A further test addresses T6, ERF (Homo sapiens, UniProt P50548 1-548).
T6 sequence: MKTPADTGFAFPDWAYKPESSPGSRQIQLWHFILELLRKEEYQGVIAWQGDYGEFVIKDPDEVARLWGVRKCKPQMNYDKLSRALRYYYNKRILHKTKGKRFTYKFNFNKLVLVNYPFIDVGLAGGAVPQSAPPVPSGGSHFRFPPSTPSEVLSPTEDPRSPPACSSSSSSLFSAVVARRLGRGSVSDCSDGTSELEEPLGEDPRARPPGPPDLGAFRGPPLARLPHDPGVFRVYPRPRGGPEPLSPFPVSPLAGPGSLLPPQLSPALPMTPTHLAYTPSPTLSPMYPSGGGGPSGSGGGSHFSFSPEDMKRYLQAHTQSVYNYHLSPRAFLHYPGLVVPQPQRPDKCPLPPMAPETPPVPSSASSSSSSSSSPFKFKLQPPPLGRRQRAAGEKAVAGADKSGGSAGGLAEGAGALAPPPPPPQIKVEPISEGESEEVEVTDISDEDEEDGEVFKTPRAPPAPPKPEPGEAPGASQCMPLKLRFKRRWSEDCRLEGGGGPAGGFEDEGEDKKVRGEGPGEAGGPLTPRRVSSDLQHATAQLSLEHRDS
The settings on record: protein: recombinant; tags: N-terminal GST; dsDNA, one strand shown. The method in brief: as §1

A further test concerns the target T7, ETV3L (Homo sapiens, UniProt Q6ZN32 1-361).
T7 sequence: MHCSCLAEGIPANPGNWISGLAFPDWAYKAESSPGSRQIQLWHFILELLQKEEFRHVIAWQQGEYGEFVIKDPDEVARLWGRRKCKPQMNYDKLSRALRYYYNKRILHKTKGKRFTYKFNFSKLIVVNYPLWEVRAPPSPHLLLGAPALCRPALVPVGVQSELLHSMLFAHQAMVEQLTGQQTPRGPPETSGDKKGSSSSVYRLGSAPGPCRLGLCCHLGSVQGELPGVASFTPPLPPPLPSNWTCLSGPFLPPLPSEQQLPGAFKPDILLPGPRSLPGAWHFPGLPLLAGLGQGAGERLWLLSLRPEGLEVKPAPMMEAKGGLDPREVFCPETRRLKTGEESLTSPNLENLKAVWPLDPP
The settings on record: protein: recombinant; tags: N-terminal GST; dsDNA, one strand shown. In short, it runs like this:
as §1

In another test the target is T8, ETS2 (Homo sapiens, UniProt P15036 1-469).
T8 sequence: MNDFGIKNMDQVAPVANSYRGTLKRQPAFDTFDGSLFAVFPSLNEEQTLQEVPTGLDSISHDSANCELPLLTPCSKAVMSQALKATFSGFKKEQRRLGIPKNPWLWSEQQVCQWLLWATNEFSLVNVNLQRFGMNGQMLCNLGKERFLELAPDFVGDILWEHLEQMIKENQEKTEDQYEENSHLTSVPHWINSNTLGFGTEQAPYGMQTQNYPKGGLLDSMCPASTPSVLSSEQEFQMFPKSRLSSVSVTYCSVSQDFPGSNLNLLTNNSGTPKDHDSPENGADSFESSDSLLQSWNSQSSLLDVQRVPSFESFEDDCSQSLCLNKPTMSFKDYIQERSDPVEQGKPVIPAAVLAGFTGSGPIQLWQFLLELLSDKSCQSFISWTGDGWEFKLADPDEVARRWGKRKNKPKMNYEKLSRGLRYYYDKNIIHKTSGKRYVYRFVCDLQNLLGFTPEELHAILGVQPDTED
As to conditions: protein: recombinant; tags: N-terminal GST; dsDNA, one strand shown. In short, it runs like this:
as §1

The next test addresses T9, SPDEF (Homo sapiens, UniProt O95238 1-335).
T9 sequence: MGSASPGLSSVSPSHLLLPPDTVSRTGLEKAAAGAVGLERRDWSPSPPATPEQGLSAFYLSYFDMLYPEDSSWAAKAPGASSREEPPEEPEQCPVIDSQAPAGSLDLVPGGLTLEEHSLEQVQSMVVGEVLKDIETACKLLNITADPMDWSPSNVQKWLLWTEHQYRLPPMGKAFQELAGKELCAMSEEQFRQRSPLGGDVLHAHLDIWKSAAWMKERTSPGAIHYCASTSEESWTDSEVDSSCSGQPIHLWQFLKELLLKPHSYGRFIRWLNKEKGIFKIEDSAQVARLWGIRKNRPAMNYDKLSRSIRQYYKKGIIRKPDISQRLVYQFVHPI
The settings on record: protein: recombinant; tags: N-terminal GST; dsDNA, one strand shown. The method in brief: as §1

The next test concerns the target T10, ETV7 (Homo sapiens, UniProt Q9Y603 1-341).
T10 sequence: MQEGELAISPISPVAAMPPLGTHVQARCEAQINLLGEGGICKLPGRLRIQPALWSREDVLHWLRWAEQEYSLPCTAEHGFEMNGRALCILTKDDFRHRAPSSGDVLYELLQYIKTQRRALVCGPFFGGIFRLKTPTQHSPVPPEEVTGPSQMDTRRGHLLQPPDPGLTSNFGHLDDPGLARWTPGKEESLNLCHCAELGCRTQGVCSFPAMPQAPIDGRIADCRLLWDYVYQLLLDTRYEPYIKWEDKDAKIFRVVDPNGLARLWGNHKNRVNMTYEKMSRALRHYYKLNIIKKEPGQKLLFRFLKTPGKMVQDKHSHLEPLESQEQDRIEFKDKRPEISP
As to conditions: protein: recombinant; tags: N-terminal GST; dsDNA, one strand shown. In short, it runs like this:
as §1

The next test concerns the target T11, ELF5 (Homo sapiens, UniProt Q9UKW6-2 1-255).
T11 sequence: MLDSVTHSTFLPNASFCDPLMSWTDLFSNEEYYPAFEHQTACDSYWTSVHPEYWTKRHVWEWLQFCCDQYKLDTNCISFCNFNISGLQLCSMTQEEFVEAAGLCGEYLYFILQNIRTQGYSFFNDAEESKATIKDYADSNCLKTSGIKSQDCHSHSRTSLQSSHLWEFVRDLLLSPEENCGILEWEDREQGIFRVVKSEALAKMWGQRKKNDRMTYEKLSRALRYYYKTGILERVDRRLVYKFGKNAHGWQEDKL
As to conditions: protein: recombinant; tags: N-terminal GST; dsDNA, one strand shown. In short, it runs like this:
as §1

The target in a further test is T12, ETV3 (Homo sapiens, UniProt P41162-2 1-143).
T12 sequence: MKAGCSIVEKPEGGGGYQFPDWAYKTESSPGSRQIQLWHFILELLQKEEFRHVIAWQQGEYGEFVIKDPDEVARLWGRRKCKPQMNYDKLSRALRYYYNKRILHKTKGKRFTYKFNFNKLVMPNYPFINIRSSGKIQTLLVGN
As to conditions: protein: recombinant; tags: N-terminal GST; dsDNA, one strand shown. In short, it runs like this: as §1

For another test, the target named is ETV6 (Homo sapiens, UniProt P41212 1-452). The settings on record: protein: recombinant; tags: N-terminal GST; dsDNA, one strand shown. The method in brief:
as §1

Chain of HSF1 (Q00613 whole entry): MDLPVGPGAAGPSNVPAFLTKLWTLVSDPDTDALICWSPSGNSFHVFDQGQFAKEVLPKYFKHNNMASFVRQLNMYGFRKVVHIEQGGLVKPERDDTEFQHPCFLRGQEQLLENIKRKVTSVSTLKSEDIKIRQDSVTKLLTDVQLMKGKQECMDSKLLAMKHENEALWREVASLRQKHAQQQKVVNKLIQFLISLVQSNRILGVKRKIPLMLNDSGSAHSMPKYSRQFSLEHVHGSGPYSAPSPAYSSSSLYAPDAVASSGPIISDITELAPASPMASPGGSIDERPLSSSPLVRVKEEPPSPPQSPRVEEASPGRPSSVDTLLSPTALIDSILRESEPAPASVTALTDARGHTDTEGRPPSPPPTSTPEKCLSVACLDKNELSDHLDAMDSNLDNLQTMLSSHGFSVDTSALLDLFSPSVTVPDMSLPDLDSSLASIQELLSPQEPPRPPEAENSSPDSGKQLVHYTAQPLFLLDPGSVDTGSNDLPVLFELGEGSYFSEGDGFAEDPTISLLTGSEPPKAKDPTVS
Chain of ETV6 (P41212 whole entry): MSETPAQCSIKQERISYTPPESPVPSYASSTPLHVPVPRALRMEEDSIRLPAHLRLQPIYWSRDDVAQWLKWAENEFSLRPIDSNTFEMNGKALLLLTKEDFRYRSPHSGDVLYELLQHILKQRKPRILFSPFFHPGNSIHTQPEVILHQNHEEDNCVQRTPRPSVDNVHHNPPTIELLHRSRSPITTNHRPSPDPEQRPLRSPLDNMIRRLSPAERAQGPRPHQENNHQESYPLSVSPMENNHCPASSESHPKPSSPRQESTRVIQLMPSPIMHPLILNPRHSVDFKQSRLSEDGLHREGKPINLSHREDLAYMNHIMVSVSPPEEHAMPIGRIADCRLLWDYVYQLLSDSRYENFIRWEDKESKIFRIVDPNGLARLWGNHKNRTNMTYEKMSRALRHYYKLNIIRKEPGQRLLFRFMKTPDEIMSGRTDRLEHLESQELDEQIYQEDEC
Chain of ELF4 (Q99607 whole entry): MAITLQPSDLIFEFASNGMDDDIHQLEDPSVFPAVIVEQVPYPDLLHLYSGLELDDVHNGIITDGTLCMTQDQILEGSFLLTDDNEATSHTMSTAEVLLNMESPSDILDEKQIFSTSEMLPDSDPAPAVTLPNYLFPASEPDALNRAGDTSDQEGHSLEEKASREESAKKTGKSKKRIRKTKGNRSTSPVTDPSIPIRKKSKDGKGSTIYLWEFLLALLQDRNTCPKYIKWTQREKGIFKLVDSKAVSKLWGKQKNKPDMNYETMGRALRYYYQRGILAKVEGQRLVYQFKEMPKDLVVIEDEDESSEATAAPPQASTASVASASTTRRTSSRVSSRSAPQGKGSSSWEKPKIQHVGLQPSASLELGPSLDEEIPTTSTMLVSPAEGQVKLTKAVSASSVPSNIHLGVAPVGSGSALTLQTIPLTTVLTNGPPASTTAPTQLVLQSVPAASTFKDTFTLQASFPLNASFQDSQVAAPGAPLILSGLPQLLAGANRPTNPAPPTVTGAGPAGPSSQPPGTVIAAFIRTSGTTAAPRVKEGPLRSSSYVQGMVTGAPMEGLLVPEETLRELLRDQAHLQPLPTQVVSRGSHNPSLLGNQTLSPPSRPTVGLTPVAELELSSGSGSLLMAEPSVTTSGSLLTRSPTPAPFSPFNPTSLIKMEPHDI
Chain of ETV5 (P41161 whole entry): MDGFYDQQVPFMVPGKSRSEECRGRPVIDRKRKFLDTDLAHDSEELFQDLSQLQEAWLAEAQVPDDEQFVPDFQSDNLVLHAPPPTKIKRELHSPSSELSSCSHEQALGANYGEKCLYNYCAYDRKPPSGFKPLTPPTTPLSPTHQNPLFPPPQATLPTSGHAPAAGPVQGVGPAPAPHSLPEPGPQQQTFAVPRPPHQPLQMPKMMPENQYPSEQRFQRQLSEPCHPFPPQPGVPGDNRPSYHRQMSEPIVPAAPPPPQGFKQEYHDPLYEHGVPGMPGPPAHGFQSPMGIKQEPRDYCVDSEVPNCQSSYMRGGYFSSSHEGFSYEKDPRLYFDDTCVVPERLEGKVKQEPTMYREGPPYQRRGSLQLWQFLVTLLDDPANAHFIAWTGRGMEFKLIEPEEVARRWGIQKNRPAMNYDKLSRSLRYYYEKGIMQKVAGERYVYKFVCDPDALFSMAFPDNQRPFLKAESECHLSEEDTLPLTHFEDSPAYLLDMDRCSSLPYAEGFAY
Chain of CRX (O43186 whole entry): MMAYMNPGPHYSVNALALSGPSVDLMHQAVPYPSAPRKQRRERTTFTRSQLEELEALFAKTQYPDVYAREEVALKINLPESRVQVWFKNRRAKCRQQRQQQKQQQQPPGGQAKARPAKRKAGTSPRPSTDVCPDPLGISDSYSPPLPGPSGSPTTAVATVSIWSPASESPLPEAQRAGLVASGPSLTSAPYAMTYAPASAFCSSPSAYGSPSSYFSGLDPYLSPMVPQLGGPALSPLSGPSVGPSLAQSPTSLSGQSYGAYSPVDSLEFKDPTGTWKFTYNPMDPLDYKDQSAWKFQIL
Chain of ETV1 (P50549 whole entry): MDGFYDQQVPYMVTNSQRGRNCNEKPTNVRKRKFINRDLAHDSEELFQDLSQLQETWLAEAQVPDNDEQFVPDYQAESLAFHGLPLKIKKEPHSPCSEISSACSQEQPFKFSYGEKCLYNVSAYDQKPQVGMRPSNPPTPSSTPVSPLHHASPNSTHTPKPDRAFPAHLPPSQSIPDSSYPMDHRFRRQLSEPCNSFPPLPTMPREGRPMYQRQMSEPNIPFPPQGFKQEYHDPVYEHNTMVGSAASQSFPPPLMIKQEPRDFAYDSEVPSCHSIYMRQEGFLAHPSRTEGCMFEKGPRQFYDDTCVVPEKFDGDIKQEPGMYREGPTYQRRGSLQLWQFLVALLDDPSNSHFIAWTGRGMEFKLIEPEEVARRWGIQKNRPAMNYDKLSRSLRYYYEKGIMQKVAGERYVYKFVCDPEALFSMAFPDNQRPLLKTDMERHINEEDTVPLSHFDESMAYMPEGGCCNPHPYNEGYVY

As to CTACCA, the binding signal with FEV is 1.14 fold enrichment (6-mer frequency, TF over GST control); with ETV5, 1.2 fold enrichment (6-mer frequency, TF over GST control); with HSF1 it was 1.24 fold enrichment (6-mer frequency, TF over GST control); in the test with SPIC, 1.14 fold enrichment (6-mer frequency, TF over GST control); with ELF4 it was 1.39 fold enrichment (6-mer frequency, TF over GST control); with ELK4, 1.24 fold enrichment (6-mer frequency, TF over GST control). Moreover, the binding signal was 1.1 fold enrichment (6-mer frequency, TF over GST control) with ETV2; 1.17 fold enrichment (6-mer frequency, TF over GST control) with ELF3; 1.09 fold enrichment (6-mer frequency, TF over GST control) with CRX; 1.27 fold enrichment (6-mer frequency, TF over GST control) with ETV1; 1.26 fold enrichment (6-mer frequency, TF over GST control) in the test with ERF; 1.21 fold enrichment (6-mer frequency, TF over GST control) with ETV3L. The binding signal with ETS2 was 1.26 fold enrichment (6-mer frequency, TF over GST control); with SPDEF it was 1.23 fold enrichment (6-mer frequency, TF over GST control); with ETV7, 1.29 fold enrichment (6-mer frequency, TF over GST control); with ELF5, 1.26 fold enrichment (6-mer frequency, TF over GST control); with ETV3, 1.21 fold enrichment (6-mer frequency, TF over GST control); with ETV6, 1.26 fold enrichment (6-mer frequency, TF over GST control).
